This note sets out measurements from PubChem BioAssay AID624418 (National Center for Advancing Translational Sciences (NCATS), 2012).

Each structure is given as a SMILES string. About 530 (0.13%) of roughly 410,000 compounds were called active. Entries that show only a call come without a potency. Inconclusive results (about 5%) are left out. Calls come from the whole dose curve; as a rule, active = well fitted inhibition curve with a large enough effect; inconclusive = small, poorly fitted or top-dose-only effect, or another doubt; inactive = no such curve, though single readings can be large or run the other way. Many of the other results were omitted from the sample, so actives are more common in it than they were.
Potency is the fitted concentration of half-maximal effect.

The nature of the experiment: qHTS of GLP-1 Receptor Inverse Agonists: Cytotox Screen.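 Note: loss of luciferase light is scored as toxicity.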 The settings on record: HEK293 cAMP-luciferase reporter cells, luminescence, 24 h; series mostly up to 38.3 µM. The source says:
The overall goal of this project was to develop a novel assay for discovering small molecule ligands for class B1 G protein-coupled receptors (GPCRs). Very few agonists (or inverse agonists) with generally weak activity for this entire group of physiologically important receptors are known to date. To establish proof-of-principle that this critical bottleneck can be overcome with a suitable screening approach, our studies focused on the class B1 receptor for glucagon-like peptide-1 (GLP-1R), a potential therapeutic target for diabetes and neurodegenerative disease.
The assay was developed using a cell-based functional readout. Toward this goal, stably transfected HEK293 cell clones were established that co-express (i) a cAMP-responsive luciferase reporter gene, and (ii) constitutively active GLP-1R that upon ligand interaction inhibit (inverse agonists) the luciferase activity. In addition, two control cell lines were developed: (i) one that express only the cAMP-responsive reporter gene to enable initial exclusion of GLP-1R independent effects of candidate probes; and (ii) one with the reported gene cloned with another constitutively active orphan receptor GPR119 to enable exclusion of GLP-1R independent inhibitor effects of candidate inverse agonists.
To that end, this assay was optimized for 1536-well format and screened against the MLSMR. Then the same collection was run in this cytotoxicity assay where inhibition was the undesired outcome.
NIH Molecular Libraries Probe Production Network [MLPCN]
NIH Chemical Genomics Center [NCGC]
PI Name: Martin Beinborn, Tufts Medical Center
Six ul of cell suspension (200 cells/uL in DMEM + 10% Nu serum + 1% pen-strep) is dispensed in a white solid 1536-well plate. The plates are incubated for 12 hours at 37 deg C at 5% CO2 followed by addition of 23 nL compounds. After 24 hr incubation at 37 deg C and 5% CO2, 3 uL of luciferase assay detection reagent is added. A luminescence read is obtained on the PerkinElmer Viewlux after 12 min incubation at room temperature.
Regarding `COc1cc(C2c3c(oc4ccccc4c3=O)C(=O)N2c2nc(C)c(C)s2)ccc1O` (configuration not stated), the Potency entry is “inactive”.
For the molecule `CCOc1cc(C2c3c(-c4ccc(Br)cc4)n[nH]c3C(=O)N2c2ccc(Cl)cc2)ccc1O` (configuration not stated), the Potency result was “inactive”.
Consider `Cc1ccc(Cl)cc1NC(=O)/C(C#N)=C\c1cn(Cc2ccc(F)cc2)c2ccccc12`, for which the Potency result is “inactive”.
The entry for `Cc1ccc(-n2c(=O)c3cccnc3n2CC(=O)Nc2ccccc2C(F)(F)F)cc1C` is “inactive”; for `Cc1cccc(NC(=O)C2CCN(S(=O)(=O)c3c(C)noc3/C=C/c3ccco3)CC2)c1` it is “inactive”; for `Fc1ccc(-c2ccc(NCCN3CCOCC3)nn2)cc1` it is 10 µM (active).
Regarding `O=C(Cn1cnc2c(oc3ccccc32)c1=O)Nc1ccc(OC(F)(F)F)cc1`, the Potency entry was “inactive”.
With `O=C(/C(=C/c1cccc(Cl)c1)c1nc2ccccc2[nH]1)c1ccccc1`, the Potency is 10 µM (active).
Then `Cc1ccc(-n2ncc(C(=O)N(C)Cc3ccccc3)c2-n2cccc2)cc1`, with “inactive”; and `Cc1ccc(OC(=O)CSc2nnc(-c3cccs3)o2)cc1`, with “inactive”; and `O=C(Cn1ncc2c3ccccc3n(Cc3ccccc3)c2c1=O)NC1CCCCCC1`, with “inactive”.
The entry for `CCOc1ccc(NC(=O)CN(Cc2ccccc2)S(=O)(=O)c2ccc(Cl)cc2)cc1` is “inactive”; for `CC/C(=N\NC(=S)NC(C)C)c1ccc(OC(F)F)cc1` it is 4.47 µM (active); for `CCc1ccccc1N1CN(Cc2ccco2)CNC1=S` it is “inactive”.
Then `Cc1ccc2nc(COc3cccc(NC(=O)c4ccccc4Cl)c3)cc(=O)n2c1`, with “inactive”; and `COc1ccc(NC(=O)N2CCCn3nc(C)cc32)cc1OC`, with “inactive”.
`COc1ccc(-c2nn(-c3ccccc3)cc2/C=N/Nc2ccccn2)cc1OC`: the Potency is 5.01 µM (active).
Consider `O=C(NCC(c1ccc2c(c1)OCO2)N1CCN(c2ccccc2)CC1)C(=O)Nc1ccccc1F` (configuration not stated), for which the Potency result was “inactive”.
On to `Cc1ccc(NC(=O)C2CCN(S(=O)(=O)c3cc(-c4noc(C)n4)ccc3C)CC2)c(C)c1`, for which the Potency entry is “inactive”.
The entry for `Cc1ccc(CCNC(=O)c2ccc(CS(=O)(=O)Cc3cccc(C)c3)o2)cc1` is “inactive”; for `O=C(CSc1cn(CC(=O)N2CCOCC2)c2ccccc12)Nc1ccccc1` it is “inactive”.
`CCc1cccc(NC(=O)c2cc(-c3ccccc3)n[nH]2)c1`: the Potency entry is “inactive”.
`COc1ccc(C2NC(=O)N(C)C3=C2C(=O)N(c2ccc(C(=O)O)cc2)C3)cc1` (configuration not stated): the Potency entry was “inactive”.
On to `Cc1ccc(C)c(N2CCN(C(=O)Cc3c(C(=O)O)c(C)cn3C)CC2)c1`, for which the Potency result is “inactive”.
Turning to `CCCCC(CC)CNC(=O)C1CCN(S(=O)(=O)c2cccc3nsnc23)CC1` (configuration not stated), the Potency entry is “inactive”.
Then `Cc1ccc2nc(COc3ccccc3NC(=O)Nc3ccc(F)c(Cl)c3)cc(=O)n2c1`, with “inactive”; and `COc1c(Cl)cc(Cl)cc1C(=O)Nc1cccc2cccnc12`, with “inactive”; and `CCc1ccc(NC(=O)Cn2c(=O)n(CCC(=O)NCc3ccc4c(c3)OCO4)c(=O)c3ccccc32)cc1`, with “inactive”.
For the molecule `Cc1cccc(C(=O)Nc2ccc(S(=O)(=O)N3CCCCC3c3cccnc3)cc2)c1` (configuration not stated), the Potency result is “inactive”.
Take `CCOc1ccc(N(Cc2ccccc2)C(=O)c2nc(SCC)ncc2Cl)cc1`: the Potency entry was “inactive”.
With `COC(=O)c1cnn(-c2ccc(C(=O)Nc3ccc(OC(F)(F)F)cc3)cc2)c1N`, the Potency entry was “inactive”.
For the molecule `COc1ccc(NC(=O)Cn2c(=O)n(CCC(C)C)c(=O)c3cccnc32)cc1Cl`, the Potency result was “inactive”.
The entry for `COc1ccc(C(=O)COC(=O)CCCC(=O)Nc2cc(C(F)(F)F)ccc2Cl)cc1` is “inactive”.
The entry for `Cc1ccc(-c2noc(CSc3nnc(-c4ccc(Cl)cc4)n3C)n2)cc1` is “inactive”; for `Cc1oc(C)c2c(=O)cc(-c3ccc4c(c3)OCO4)cc(OC(=O)c3ccc(Cl)cc3)c12` it is “inactive”.
The entry for `COc1ccc(-c2noc(CSc3nc4ccc(C)cc4[nH]3)n2)cc1` is “inactive”; for `CCOc1ccc(S(=O)(=O)c2cn(Cc3ccc(OC)cc3)c3ccc(F)cc3c2=O)cc1` it is “inactive”.
With `CCOc1ccc(NC(=O)Cn2c(=O)n(CCCC(=O)NCc3ccc4c(c3)OCO4)c(=O)c3ccccc32)cc1`, the Potency result is “inactive”.
The figure for `Oc1ccc2ccccc2c1N=Nc1nccs1` is 4.47 µM (active); for `COC(=O)c1c(NC(=O)c2ccc(Cl)c(Cl)c2)sc2c1CCCC2` it is “inactive”; for `CCOC(=O)N1CCc2c(sc3c2c(=O)n(-c2ccc(CC)cc2)c(=O)n3C)C1` it is “inactive”.
The entry for `C/C(=N\NC(=O)c1ccc(CSc2nc(C)cc(C)n2)cc1)C1CCCCC1` is “inactive”; for `CCCCN(CC)C(=O)c1c[nH]c2ccc(S(=O)(=O)Nc3cccc(OC)c3)cc2c1=O` it is “inactive”; for `O=C(c1ccc(Cl)cc1)n1nc(-c2cccnc2)nc1NCc1ccc(F)cc1` it is “inactive”.
Then `CCCCCn1c(=O)[nH]c2cc(C(=O)Nc3cc(C)cc(C)c3)ccc2c1=O`, with “inactive”; and `CCOC(=O)c1ccc(NC(=O)c2ncn(-c3ccccc3)n2)cc1`, with “inactive”; and `CCc1ccccc1NC(=O)CSc1nnc(-c2ccccc2)c(-c2ccccc2)n1`, with “inactive”.
Take `Clc1ccc(CSc2nncn3c2cc2occc23)cc1`: the Potency result was “inactive”.
The entry for `COc1ccc(-c2noc(CSc3nc(C)cc(=O)[nH]3)n2)cc1OC` is “inactive”.
Then `COc1ccccc1CNc1nc2ccc(Cl)cc2n2cnnc12`, with “inactive”.
Then `O=S(=O)(c1ccc2nc(N3CCN(c4cccc(Cl)c4)CC3)ccc2c1)N1CCCCC1`, with “inactive”; and `O=C(NCC12CC3CC(CC(C3)C1)C2)c1cc2nc(-c3ccccc3)cc(C(F)(F)F)n2n1`, with “inactive”; and `COc1ccc(NC(=O)CN2CCCN(Cc3ccccc3)S2(=O)=O)cc1`, with “inactive”.
For the molecule `Cc1ccc2nc(CNC(=O)c3ccccc3)[nH]c2c1`, the Potency result is “inactive”.
With `COc1cccc(-c2nc(S(=O)(=O)c3ccc(C)cc3)c(NCc3ccccc3)o2)c1`, the Potency entry is “inactive”.
Regarding `Cc1c(C(=O)NCCN2CCOCC2)sc2nc(-c3ccc(F)cc3)cn12`, the Potency entry was “inactive”.
Then `O=C(CNCc1ccc(Cl)cc1)Nc1cccc(C(=O)O)c1`, with “inactive”.
On to `CC(=O)Nc1ccc(NC(=O)CSc2nnc3c4cc(Br)ccc4n(C)c3n2)cc1`, for which the Potency result was “inactive”.
The entry for `O=c1c2ccccc2n(Cc2cccc(Cl)c2)c(=O)n1Cc1ccccc1` is “inactive”; for `CCOCCCNC(=O)c1c(NC(=O)Cc2coc3c(C)c(C)ccc23)sc2c1CCC2` it is “inactive”.
Take `O=C(c1ccc2c(c1)N(Cc1ccccc1)C(=O)c1ccccc1S2(=O)=O)N1CCCC1`: the Potency result is “inactive”.
The entry for `O=c1[nH]c2cc(Br)ccc2n2cccc12` is “inactive”.
